Measurements taken from PubChem BioAssay (NCATS).
“And” between values parts separate entries of the source, which are not always exact repeats. Equal values may be shown once. Records with an inconclusive call do not appear. Unmarked numbers belong to inactive results. The source made the active and inactive calls. Calls come from the whole dose curve; as a rule, active = well fitted inhibition curve with a large enough effect; inconclusive = small, poorly fitted or top-dose-only effect; inactive = flat fitted curve, though single readings scatter.

test system: KB-3-1; experiment: Cytotoxic Profiling of Annotated Libraries Using Quantitative High-Throughput Screening (AID 1296008); conditions: Five cell lines viability, CellTiter-Glo ATP luminescence, 48-72 h; max response: active compounds read low; note: nearly all actives have a fitted effect of over 60% in size
Method in brief: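 Cells exposed to compounds for 48 or 72 hr at 37 degrees Celsius. Viability read as ATP-coupled luminescence with CellTiter-Glo after 10 min at room temperature.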
% is set by controls: 0 for no effect and ±100 for the full control effect; potency is the fitted concentration of half-maximal effect.

With `C=C1CC[C@@H]2[C@](C)(CO)[C@H](O)CC[C@@]2(C)[C@@H]1CC(=O)C1=CCOC1=O` as the molecule, how does the max response read?
Its max response is -15.5%.

For `C=Cc1ccccc1`, which max response is on record?
The max response was -0.236%.

`O=P(O)(O)C(O)(Cc1cnc2ccccn12)P(=O)(O)O` was tested. Which max response did it give?
The max response was -1.58%.

With `C[C@H](CSC(=O)c1ccccc1)C(=O)N1C[C@@H](Sc2ccccc2)C[C@H]1C(=O)O` as the molecule, how does the max response read?
Its max response is -1.05%.

Which max response does the source give for `CC#CCC(C)[C@H](O)/C=C/[C@@H]1[C@H]2c3cccc(CCCC(=O)O)c3O[C@H]2C[C@H]1O` (stereo partly drawn) here?
The max response was -28.3%.

`NCCCNCCCCNC(=O)C(O)NC(=O)CCCCCCN=C(N)N` (stereo not drawn) was tested. Which max response did it give?
The max response was -11.3%.

For `CC[C@H]1OC(=O)[C@H](C)[C@@H](O[C@H]2C[C@@](C)(OC)[C@@H](O)[C@H](C)O2)[C@H](C)[C@@H](O[C@@H]2O[C@H](C)C[C@H](N(C)C)[C@H]2O)[C@](C)(O)C[C@@H](C)[C@@H]2N[C@@H](COCCOC)O[C@@H]([C@H]2C)[C@]1(C)O`, which max response is on record?
The max response was -15.7%.

For `CC#CCC(C)[C@H](O)/C=C/[C@@H]1[C@H]2C/C(=C/CCCC(=O)O)C[C@H]2C[C@H]1O` (stereo partly drawn), which max response is on record?
The max response was -19%.

With `O=C(Nc1nnc(-c2ccc3c(c2)OCCO3)o1)C1CCCCC1` as the molecule, how does the max response read?
The max response was 6.45%.

`COC(=O)C1=C(C)NC(C)=C(C(=O)O[C@H]2CCN(Cc3ccccc3)C2)[C@H]1c1cccc([N+](=O)[O-])c1` was tested. Which max response did it give?
The max response was -25.4%.

Which max response does the source give for `Cn1nnnc1SCC1=C(C(=O)O)N2C(=O)[C@@H](NC(=O)[C@H](OC=O)c3ccccc3)[C@H]2SC1` here?
Its max response is -7.31%.

With `CCN(CC)c1ccc(C(=C2C=CC(=[N+](CC)CC)C=C2)c2ccccc2)cc1` as the molecule, how does the Potency read?
Its Potency is 1.3 µM (active).

For `Nc1c(CC(=O)O)cccc1C(=O)c1ccccc1`, which max response is on record?
The max response was -7.36% and -8.46%.

How did the outcome turn out when `CC(C)C[C@@H](N)C(=O)N[C@H]1C(=O)N[C@@H](CC(N)=O)C(=O)N[C@H]2C(=O)N[C@H]3C(=O)N[C@H](C(=O)N[C@H](C(=O)O)c4cc(O)cc(O)c4-c4cc3ccc4O)[C@H](O)c3ccc(c(Cl)c3)Oc3cc2cc(c3O[C@@H]2O[C@H](CO)[C@@H](O)[C@H](O)[C@H]2O[C@H]2C[C@](C)(N)[C@H](O)[C@H](C)O2)Oc2ccc(cc2Cl)[C@H]1O` was run?
Its outcome is “inactive”.

How did the max response turn out when `O=C(O)c1ccccc1[O-].O=C(O)c1ccccc1[O-].[Zn+2]` was run?
The max response was -8.24%.

How did the max response turn out when `CCC(C)(OC(C)=O)C(=O)O[C@H]1[C@H](OC(C)=O)[C@]2(CO)[C@H](O)[C@H](O)[C@]3(C)C(=CCC4[C@@]5(C)CC[C@H](O[C@@H]6O[C@H](C(=O)O)[C@@H](O)[C@H](O[C@@H]7OC[C@H](O)[C@H](O[C@@H]8OC[C@H](O)[C@H](O)[C@H]8O)[C@H]7O)[C@H]6O[C@@H]6O[C@H](CO)[C@@H](O)[C@H](O)[C@H]6O)C(C)(C)C5CC[C@]43C)[C@@H]2CC1(C)C` (stereo partly drawn) was run?
Its max response is -16.4%.

`CO[C@H]1[C@@H](O)[C@H](N)[C@@H](O[C@H]2O[C@H]([C@H](C)N)CC[C@H]2N)[C@H](O)[C@@H]1N(C)C(=O)CN` was tested. Which max response did it give?
The max response was -19.3%.

For `CCC(=O)O`, which max response is on record?
Its max response is -11.1%.

How did the Potency turn out when `C/C=C1\NC(=O)[C@H]2CSSCC/C=C/[C@H](CC(=O)N[C@H](C(C)C)C(=O)N2)OC(=O)C(C(C)C)NC1=O` (stereo partly drawn) was run?
The Potency was 0.0092 µM (active).

With `COC(C)=O` as the molecule, how does the max response read?
The max response was -9.47%.

For `CC(NC(=O)Cc1cc(F)cc(F)c1)C(=O)NC1C(=O)N(C)c2ccccc2-c2ccccc21` (stereo not drawn), which Potency is on record?
Its Potency is 16.4 µM (active).

For `CC(C(=O)O)c1ccc(C2CCCCC2)c2ccccc12` (stereo not drawn), which max response is on record?
Its max response is -20.6%.

How did the max response turn out when `O=P(O)(O)OC(Cn1cncn1)(Cn1cncn1)c1ccc(F)cc1F` was run?
The max response was -21.6%.

How did the max response turn out when `CN(C)CCOc1ccccc1Cc1ccccc1` (tested in a mixture with another compound) was run?
Its max response is 0.128%.

For `COc1cc2[nH]c(C)c(CCN3CCN(c4ccccc4)CC3)c2cc1OC`, which max response is on record?
Its max response is -9.43%.

How did the max response turn out when `O=C(c1ccccc1)c1c(O)cc(O)cc1O[C@@H]1O[C@H](CO)[C@@H](O)[C@H](O)[C@H]1O` was run?
Its max response is 2.63%.

`CC1=C(C(=O)OCCN(Cc2ccccc2)c2ccccc2)C(c2cccc([N+](=O)[O-])c2)C(P2(=O)OCC(C)(C)CO2)=C(C)N1` (stereo not drawn) was tested. Which max response did it give?
Its max response is 26.8%.

For `CCCC(=O)N1CCCN(c2nc(N)c3cc(OC)c(OC)cc3n2)CC1`, which max response is on record?
Its max response is -12.4%.
